Here are results for 40 compounds from PubChem BioAssay (Tox21).

Records with an inconclusive call do not appear. Activity calls are given as the source filed them. Calls come from the whole dose curve; as a rule, active = well fitted activation curve with a large enough effect in the repeat runs; inconclusive = weak or mixed curves; inactive = flat fitted curve, though single readings scatter.
% is set by controls: 0 for no effect and ±100 for the full control effect; potency is the fitted concentration of half-maximal effect.

The test in a line: A CellTox Green Cytotoxicity Assay to monitor cytotoxicity in HepG2 cells - 32 hour (AID 1224883). Note: nearly all actives have a fitted effect of over 50% in size. As to conditions: CellTox Green fluorescence; series mostly up to 76.8 µM; cytotoxicity increase: at the top concentration. An excerpt:
National Center for Advancing Translational Sciences [NCATS]
NIH Chemical Genomics Center [NCGC]
U.S. Environmental Protection Agency [EPA]
National Institutes of Environmental Health Sciences [NIEHS]
National Toxicology Program [NTP]
Cell-based models are critical for drug discovery. Determining the natural cytotoxic effects resulting from test compounds is an essential research activity. A CellTox Green Cytotoxicity Assay to monitor cytotoxicity in real time of continues cell culture during 40 hours of the compound treatment was used to screen Tox21 10K library compounds in HepG2 cells. CellTox Green Cytotoxicity Assay is a nonlytic, homogeneous, biofluorescent method to measure cytotoxicity in cell culture after experimental manipulation. The assay system uses a proprietary asymmetric cyanine dye that is excluded from viable cells but preferentially stains the dead cell's DNA. […] Viable cells produce no appreciable increases in fluorescence. Therefore, the fluorescence signal produced by the binding interaction with dead cell DNA is proportional to cytotoxicity.
The mixture of HepG2 cell suspension and reagents were dispensed at 600cells/6 ul/well in 1536-well tissue culture treated black solid bottom plates using a Multidrop dispenser. After the assay plates were incubated at a 37 C/5% CO2 incubator for 5 hours, 23 nL of compounds dissolved in DMSO, positive and negative controls was transferred to the assay plate by a pintool work station. The plates were incubated at 37 C for 40 hours. The fluorescence intensity were measured at 0h, 8h, 16h, 24h, 32h and 40h time points using ViewLux plate reader during compound treatment.
Consider `COC(=O)c1cc(Oc2ccc(Cl)cc2Cl)ccc1[N+](=O)[O-]`, for which the “cytotoxicity increase” value is -17.8% (inactive).

For `CN1C2CCC(C)(C)C1CC(OC(=O)C(O)(c1cccs1)c1cccs1)C2` (stereo not given), the “cytotoxicity increase” value was 10.1% [at 35.3 µM] (inactive).

Turning to `CCCCC(CC)COC(=O)c1ccccc1C(=O)OCC(CC)CCCC` (stereo not given), the “cytotoxicity increase” value was 1.6% (inactive).

Regarding `COc1c2c(cc3c1OCO3)CCN(C)C2`, the “cytotoxicity increase” value was -0.578% [at 35.3 µM] (inactive). In the case of `O=[N+]([O-])c1ccccc1-c1ccccc1`, the “cytotoxicity increase” value was 4.17% (inactive). `[C-]1=CC=CC1.[Cl][Zr+2][Cl].c1cc[cH-]c1`: the “cytotoxicity increase” value was -9.77% (inactive). For the compound `Cc1c([N+](=O)[O-])c(C)c([N+](=O)[O-])c(C(C)(C)C)c1[N+](=O)[O-]`, the “cytotoxicity increase” value was 1.38% (inactive). In the case of `O=Cc1ccccc1`, the “cytotoxicity increase” value is -5.14% (inactive). On the same count and under the same terms, in the case of `COC(=O)/C=C(\C)OP(=O)(OC)OC` it was 14.2% (inactive); in that of `CC(=O)O.CC(=O)O.CC(=O)O.CC(=O)O.CC(=O)O.CC(=O)O.CC(=O)O.O.O.[Cr].[Cr].[Cr]`, 4.75% (inactive). With `CC(C)Br`, the “cytotoxicity increase” value was -1.56% (inactive). Still for that read-out and setting: in the case of `CC(C)=CCN1CC[C@@]2(C)c3cc(O)ccc3C[C@@H]1[C@@H]2C` it was 19.8% (inactive). Regarding `C=C(C)C(=O)[O][Sn]([CH2]CCC)([CH2]CCC)[CH2]CCC`, the Potency is 0.616 µM (active).

On to `BrCCCBr`, for which the “cytotoxicity increase” value was -12.9% (inactive). As to `Cc1ccc([N+](=O)[O-])[c]2c1[O][Hg]2`, the Potency is 2.13 µM (active).

For the compound `CNC(=O)Oc1cc(C)cc(C(C)C)c1`, the “cytotoxicity increase” value is -5.65% (inactive). On the same count and under the same terms, the same measure for `CSC(C)(C)/C=N/O`: -1.61% (inactive). Consider `ClC1=C(Cl)[C@]2(Cl)[C@H]3[C@H]([C@@H]4C=C[C@H]3C4)[C@@]1(Cl)C2(Cl)Cl`, for which the Potency was 54.9 µM (active). Consider `Cc1ccccc1OP(=O)(Oc1ccccc1C)Oc1ccccc1C`, for which the “cytotoxicity increase” value is 3.44% (inactive). Turning to `CCCCc1ccccc1`, the “cytotoxicity increase” value is 0.323% (inactive). As to `Cc1cc2c3c(c1)C(c1ccccc1)=N[C@@H](NC(=O)c1ccncc1)C(=O)N3CC2`, the “cytotoxicity increase” value is 9.04% (inactive). `CC(C)N(C(=O)CCl)c1ccccc1`: the Potency was 49 µM (active). For the compound `CCC(C)Nc1c([N+](=O)[O-])cc(C(C)(C)C)cc1[N+](=O)[O-]` (stereo not given), the “cytotoxicity increase” value was 1.13% (inactive). On to `COP(=O)(OC)Oc1ccc([N+](=O)[O-])cc1`, for which the “cytotoxicity increase” value is -8.49% (inactive). For the compound `CC(=O)[O-].CC(=O)[O-].O.O.O.[Pb+2]`, the “cytotoxicity increase” value was 5.21% (inactive). For the compound `Clc1cc(Cl)c(-c2cc(Cl)c(Cl)cc2Cl)cc1Cl`, the “cytotoxicity increase” value is -5.04% [at 35.3 µM] (inactive).

On to `CCC1COC(Cn2cncn2)(c2ccc(Cl)cc2Cl)O1` (stereo not given), for which the “cytotoxicity increase” value is 31.5% (inactive).

In the case of `COc1cnc(OC)n2nc(NS(=O)(=O)c3c(OCC(F)F)cccc3C(F)(F)F)nc12`, the “cytotoxicity increase” value is -10.1% (inactive). Regarding `[F][Sn]([c]1ccccc1)([c]1ccccc1)[c]1ccccc1`, the Potency was 1.95 µM (active). As to `N#CSCc1ccccc1`, the “cytotoxicity increase” value was -0.462% (inactive).

Regarding `N#Cc1sc2c(=O)c3ccccc3c(=O)c=2sc1C#N`, the Potency is 13.8 µM (active). As for `CCOP(=O)(OCC)Oc1nc(Cl)c(Cl)cc1Cl`, the “cytotoxicity increase” value was 10.7% (inactive). On to `O=[N+]([O-])c1ccc(Cl)c(Cl)c1Cl`, for which the “cytotoxicity increase” value was 11.8% (inactive). Same read-out and setting: the same measure for `C[N+]1(C)[C@@H]2CC[C@H]1CC(OC(=O)C(CO)c1ccccc1)C2` (stereo not given in full): -2.73% [at 35.3 µM] (inactive).

Take `CN`: the “cytotoxicity increase” value was 1.31% (inactive).

In the case of `Clc1c(Cl)c(Cl)c(Cl)c(Cl)c1Cl`, the cytotoxicity increase is -1.01% [at 6.97 µM] (inactive). On the same count and under the same terms, in the case of `CC(C)c1c(CN(C)C(C)Cc2ccccc2)n(C)n(-c2ccccc2)c1=O` (stereo not given) it was 18.6% [at 35.3 µM] (inactive); in that of `CNC(=O)CSP(=O)(OC)OC`, -0.689% (inactive). With `C#CCC1=C(C)C(OC(=O)C2C(C=C(C)C)C2(C)C)CC1=O` (stereo not given), the “cytotoxicity increase” value was 3.04% (inactive). Regarding `CC(=O)[O-].CC(=O)[O-].[Co+2]`, the “cytotoxicity increase” value was 1.2% (inactive).
